# Only some compounds are listed: those with a hit (about 10% of all), similar ones and a draw of the others.
# Pf growth 96h – P. falciparum growth inhibition at 96 hours; 6.9% of 320,000 active; Potency, µM (highest dose often 28.7 µM), for the others: top-dose activity change, negative = inhibition, usual class: inhibitors; P. falciparum luciferase reporter growth, 96 h; active means well fitted inhibition curve with a large enough effect; inconclusive means small, poorly fitted or top-dose-only effect, or another doubt; inactive means no such curve, though single readings can be large or run the other way; further: potency means the concentration at half of the fitted maximal effect; on the % scale 0 is the no-effect control and ±100 the full control effect
#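 Cell-based qHTS: luciferase-tagged P. falciparum in erythrocytes (2% hematocrit, 0.05% parasitemia final) incubated with compounds for 96 hours, 37 C, 5% CO2; luciferase detection reagent then added and luminescence measured.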
# SARS PLP yeast – SARS-CoV PLP inhibition in yeast. S. cerevisiae expressing SARS-CoV PLpro, growth rescue. Potency, µM (doses to about 32.9 µM), for inactives: at the highest dose activity, positive = growth rescue, usual class: activators. 0.19% of 330,000 active. AID 485353; further: potency means the concentration at half of the fitted maximal effect; 0% is about no effect; nearly all actives have a fitted effect of over 55% in size
# NS1 function inh – inhibitors of influenza NS1 protein function; Potency, µM (top dose mostly 46.1 µM), without a hit: at the top dose activity, positive = more growth; 0.4% of 270,000 active; AID 2326; further: potency means the concentration at half of the fitted maximal effect; actives are rising curves; nearly all actives have a fitted effect of over 50% in size
#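 In this qHTS, NS1 from influenza A is expressed in budding yeast, where it slows growth. Cells are switched from glucose to 2% galactose medium (pH 6.0, -URA), treated with compound, and growth recovery is read at OD600.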
# Pf growth 48h – inhibits P. falciparum growth in the first generation, 48 h; P. falciparum luciferase growth in erythrocytes, 48 h; Potency, µM (doses to about 28.7 µM), without a hit: at the top dose activity change, negative = inhibition, hits mostly inhibitors; 5.9% of 310,000 active; AID 504832; active means well fitted inhibition curve with a large enough effect; inconclusive means small, poorly fitted or top-dose-only effect, or another doubt; inactive means no such curve, though single readings can be large or run the other way; further: potency means the concentration at half of the fitted maximal effect; on the % scale 0 is the no-effect control and ±100 the full control effect
#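 First compound was added to culture medium, then infected red cells at 0.1% parasitemia and 2% hematocrit (final). After incubation at 37 C under 5% CO2, luciferase detection reagent was dispensed and light output recorded.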
# NS1 inh valid – validation of influenza NS1 protein function inhibitors. shares compounds with NS1 function inh. influenza NS1 function cell assay, 15-point titration. activity change, negative = inhibition, % at 32.9 µM. 1,400 tested, under 10 active. AID 492980; further: 0% is about no effect
# PR8 titer – influenza virus titer reduction, NS1 project | shares compounds with NS1 function inh | MDCK infected influenza A/PR/8/34, virus titer TCID50; hits give low values | virus titer (log TCID50), log10 TCID50 at 5 µM | 30% of 95 active; call rule not given here
# Numbers without * were called inactive; ? = inconclusive; nt = not tested or not shown. Unless noted, the call rests on the fitted dose curve.
SMILES,Pf growth 96h,SARS PLP yeast,NS1 function inh,Pf growth 48h,NS1 inh valid,others
O=C(CNS(=O)(=O)c1ccc(Br)s1)N1CCN(c2ccc(F)cc2)CC1,38.4%,-5.5%,9.5%,-3.3%,nt,
CN(C)c1ccc(C(=S)N2CCCCCC2)cc1,38.0%,24.3%,3.2%,nt,nt,
Cc1ccc2cc(CN(CCCN3CCOCC3)C(=O)NC3CCCCC3)c(=O)[nH]c2c1C,20.1%,-1.3%,-2.8%,?,nt,
C=C(Br)CN1[C@@H](Cc2ccccc2)[C@H](O)[C@@]23C=C[C@@H](C[C@@H]2S1(=O)=O)O3,nt,-7.5%,nt,nt,nt,
CCC(C)[C@H](NC(=O)NCc1cccc(OC)c1)C(=O)OC (some centres not stated),21.4%,13.3%,2.24µM*,47.6%,-8.9,
CCN(CC)c1nc2c3c(nc4c(c3c1C#N)CC(=O)N4c1ccc(Cl)cc1)NC(C)=N2,4.65µM*,18.3%,14.1µM*,16.5µM*,28.8,
CCCn1nc(NC(=O)c2cccs2)c2cc3cc(C)ccc3nc21,-6.1%,-13.2%,-7.8%,?,nt,
O=C(NCCCO)C(=O)NCC(c1ccc2c(c1)OCO2)N1CCN(c2ccc(F)cc2)CC1 (configuration not stated),-0.5%,7.6%,2.24µM*,?,-21.3,
CN(C)S(=O)(=O)c1cc(NC(=O)CSc2ncc(C(F)(F)F)cc2Cl)ccc1Cl,?,10.9%,12.6µM*,-28.4%,-11.4,
COc1ccc(NC(=O)c2cc(-c3ccco3)on2)c(OC)c1,84.1%,5.0%,?,-16.8%,-14.5,
COC(=O)C1=CNC=C(C(=O)OC)C1c1cccc(OC)c1,29.5%,3.4%,9.0%,?,nt,
Cc1ccc(S(=O)(=O)N2CCC(C(=O)Nc3ccccc3N3CCCCC3)CC2)cc1,12.9%,1.8%,5.01µM*,7.38µM*,3.5,
CCN(CC)CCCN=Cc1c(O)n(CCc2ccc(F)cc2)c(=O)[nH]c1=O,-15.8%,5.5%,?,-9.6%,-10.2,
CCNS(=O)(=O)c1ccc(Br)c(C(=O)OC(C)C(=O)NCC2CCCCC2)c1 (configuration not stated),-14.6%,-12.6%,nt,19.1%,nt,
CN(c1ccccc1)S(=O)(=O)c1cccc(NS(=O)(=O)c2cccc(C(=O)O)c2)c1,-23.7%,0.4%,nt,2.8%,nt,
CCCN(CC(=O)Nc1ccccc1C)C(=O)c1ccc(COc2ccccc2)cc1,17.9%,3.9%,-51.9%,?,nt,
CCCC(c1nnnn1CCC(C)C)N1CCC(C(N)=O)CC1 (configuration not stated),9.28µM*,1.9%,1.12µM*,11.7µM*,-0.4,
COc1ccc2cc(/C=N/NC(=O)c3ccc(CN(c4cccc(Cl)c4Cl)S(C)(=O)=O)cc3)c(Cl)nc2c1,?,-7.5%,12.6µM*,?,?,
CC(NCc1ccc(S(N)(=O)=O)cc1)C(=O)N1c2ccccc2CC1C (configuration not stated),-15.9%,-0.5%,7.94µM*,-5.2%,3.0,
Cc1ccc(CNC(=O)CSc2ncc(C(=O)Nc3ccccc3)c(=O)n2C)cc1,4.2%,-2.6%,nt,3.1%,nt,
NC(=O)[C@H]1CC2(CC(c3cccc(NC(=O)CC(c4ccccc4)c4ccccc4)c3)=NO2)CN1C(=O)CC(c1ccccc1)c1ccccc1 (some centres not stated),?,2.3%,7.08µM*,11.7µM*,11.6,PR8 titer=8
Cc1ccc(NC(=O)C2CCCN(S(=O)(=O)c3cnc[nH]3)C2)c(Br)c1 (configuration not stated),21.6%,-0.5%,2µM*,18.9%,1.5,
COC(=O)[C@@]1(Cc2ccc(F)cc2)[C@H]2c3cc(C(=O)N4CCCC4)n(Cc4ccc(C(F)(F)F)nc4)c3C[C@H]2CN1C(=O)c1ccccc1,2.08µM*,6.5%,11.2µM*,?,3.0,
Cc1cccc(C(C)C)c1NC(=O)C(C)OC(=O)Cn1cnc2c1c(=O)n(C)c(=O)n2C (configuration not stated),23.0%,2.1%,nt,47.0%,nt,
O=C(N/N=C/c1ccc(Cl)cc1Cl)c1ccncc1,35.2%,-1.7%,-12.7%,19.8%,nt,
SMILES,Pf growth 96h,SARS PLP yeast,NS1 function inh,Pf growth 48h,NS1 inh valid,others
C=CCN1C(=O)c2ccc(C(=O)N(C)CC(=O)Nc3ccccc3C(F)(F)F)cc2C1=O,47.7%,3.9%,10.3%,12.6%,nt,
Cc1ccccc1OCC(O)Cn1c(=N)n(Cc2ccccc2)c2ccccc21 (configuration not stated),-17.4%,-0.3%,1.0%,?,nt,
CCC(Sc1nc(N)cc(=O)[nH]1)C(=O)Nc1cc(C)on1 (configuration not stated),39.1%,4.9%,2.2%,6.7%,nt,
C/C(=N\NC(=O)c1nnn(-c2nonc2N)c1C(C)C)c1cc(C)sc1C,-7.7%,6.5%,-2.9%,-15.3%,nt,
CC1CN(C(=O)CN(C)S(=O)(=O)c2ccc3ccccc3c2)CC(C)O1 (configuration not stated),13.0%,2.0%,-3.9%,25.4%,nt,
O=C(NCC1CCCO1)C1CC(=O)N(c2cccc(Cl)c2)C1 (configuration not stated),31.1%,-0.7%,2.3%,30.0%,nt,
Nc1cc(N)nc(SCC(=O)Nc2ccc3c(c2)OCCCO3)n1,nt,3.4%,1.78µM*,42.0%,8.3,
Cc1sc2nc(CN(Cc3cccs3)C(=O)NC3CCCCC3)[nH]c(=O)c2c1C,-3.9%,-9.8%,0.447µM*,?,?,
CCN(CCO)c1nc(SC)nc2c1sc1nc(-c3ccco3)c3c(c12)CCC3,?,2.8%,?,?,-1.5,
CC(C)CC(=O)Nc1ccc(C(=O)COC(=O)C2CC(=O)N(Cc3ccccc3)C2)cc1 (configuration not stated),-25.8%,6.4%,nt,12.5%,nt,
COc1ccccc1CCC(=O)N(C)CC(=O)Nc1ccc(F)cc1,?,0.5%,-8.1%,?,nt,
O=C(NCCC(=O)N1CCN(c2ccccn2)CC1)c1ccc(Br)cc1,1.8%,0.1%,nt,0.1%,nt,
C/C(=N\O)c1noc(C)c1C(=O)Nc1nccs1,15.4%,9.5%,2.9%,1.7%,nt,
CCOc1cc(/C=C2\N=C(C)OC2=O)cc(Br)c1OCC(=O)OC,?,-2.0%,?,?,-34.7,
CC1CCCN(CCCNC(=O)c2ccc(N3CCCC3=O)cc2)C1 (configuration not stated),?,-4.2%,5.6%,3.4%,nt,
COc1cc(C2C3C(=O)N(Cc4ccccc4)C(=O)C3ON2c2ccccc2)cc(OC)c1OC (configuration not stated),?,2.3%,11.2µM*,?,?,
CC[n+]1ccc(/C=C2\Sc3ccccc3N2CCCS(=O)(=O)[O-])c2ccccc21,6.3%,1.2%,0.4%,1.9%,nt,
CCCC(C)C(=O)Nc1nc(C)c(-c2csc(Nc3ccc(Cl)cc3)n2)s1 (configuration not stated),?,-4.1%,4.47µM*,?,-9.9,
CCOC(=O)N1CCC(c2nc(C)sc2C(=O)O)CC1,-9.6%,10.7%,?,89.2%,-3.3,
COC(=O)C1=C(C)N(Cc2ccc(C)cc2)C(=O)/C1=C\c1ccc(O)c(OC)c1,-24.6%,3.1%,10µM*,-6.4%,?,
COc1cccc(CNS(=O)(=O)c2c(C(=O)N3CCCCCC3)c(C)n(C)c2C)c1,1.7%,-10.1%,-3.4%,2.6%,nt,
CC(=O)c1cccc(NC(=O)c2ccccc2N(Cc2ccccc2)S(C)(=O)=O)c1,-12.2%,-0.5%,10.6%,7.2%,nt,
